# According to PubChem BioAssay:
# Where “and” joins values, the source holds several entries; their conditions need not be identical. Equal entries are not always repeated. Calls of active or inactive are those of the source.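 How the source made its calls, unless noted: active means thallium flux through the channel raised or lowered by more than 3 SD from vehicle-only wells, actives on both sides; inactive means the rest.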
# Legend:
# [1] = liver-stage malaria parasite growth inhibition, primary screen, cell-based, HepG2, luciferase luminescence, HepG2 viability (AID 624349; in the data active means parasite load remaining mostly below about 12%, no sharp cut-off; inactive means mostly above about 10%;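 further: 100% = mean of DMSO negative control wells on the same plate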); conditions: P. berghei liver stage in HepG2, luciferase luminescence, concentration not given here; parasite load remaining: stronger effect = lower value; viability: measured here: HepG2 viability without parasites
# [2] = Cy5 fluorescence interference with SSB-bound oligo, artefact control for HCV NS3 helicase inhibitor project, biochemical, NIH Clinical Collection, E. coli SSB (AID 743268; call rule not given here)
# [3] = test system: Hepatitis C virus NS3 helicase; assay: HCV NS3 helicase inhibitors, primary screen, biochemical, fluorescence polarization, NIH Clinical Collection (AID 743270; call rule not given here); conditions: NS3 helicase binding to Cy5-dT15 DNA, stronger effect = higher value, concentration not given here
# [4] = molecular target: Single-stranded DNA-binding protein (Escherichia coli (strain K12)) (UniProt P0AGE0); assay: E. coli SSB displacement from DNA, counter-screen for HCV NS3 helicase inhibitor project, biochemical, fluorescence polarization, NIH Clinical Collection (AID 743271; in the data active means inhibition above about 28%); conditions: stronger effect = higher value, concentration not given here
# [5] = fluorescence interference in NS3h assay format, artefact control for HCV NS3 helicase inhibitor project, biochemical, NIH Clinical Collection (AID 743272; call rule not given here;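 further: HCV NS3 helicase with a Cy5 labelled single stranded DNA probe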); conditions: fluorescence interference counterscreen, stronger effect = lower value
# [6] = modulation of C. elegans fzo-1 (AID 1259413; call rule not given here;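 further: fzo-1 mutant C. elegans worms in liquid wells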); conditions: C. elegans fzo-1 modulator screen, mean read-out; stronger effect = higher value
# [7] = survival rescue of mitochondrial mutant cells in low glucose, primary screen, MELAS cybrids, Rieske KO mouse fibroblasts, CellTiter-Glo (AID 1508586;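 active means mean z-score across replicates of 1.96 or higher in either the MELAS or the Rieske mutant cell line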;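 further: z relative to plate mean and SD of compound and empty wells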)
# [8] = viability rescue of complex I mutant cybrids, primary screen, cell-based, galactose medium, ATP luminescence (AID 1645843;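 active means z-score of at least 1.8 in each of two replicates, scored against plate mean and spread of sample wells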;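 further: positive z means more ATP and so rescue of galactose-driven cybrid death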); conditions: complex I mutant cybrid cells, 72 h, stronger effect = higher value
# F380Y = assay: modulators of BK channel variants, profiling panel, selectivity assay, cell-based, U2OS BacMam, thallium flux, beta subunits (AID 1259406); conditions: at 30 µM;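 further: initial slope of Thallos dye fluorescence rise after thallium is added; log ratio against the mean of 0.3% DMSO vehicle wells on the same plate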
# F380Y/beta1 = assay: as above; conditions: at 30 µM
# F380Y/beta2Delta = assay: as above; conditions: at 30 µM
# F380Y/beta4 = assay: as above; conditions: at 30 µM
# [9] = molecular target: Calcium-activated potassium channel subunit alpha-1 (Homo sapiens) + Leucine-rich repeat-containing protein 26 (Homo sapiens) (UniProt Q12791+Q2I0M4); assay: as above; conditions: F380Y/Slo1WT/gamma1, at 30 µM
# R275C = assay: as above; conditions: at 30 µM
# R275C/beta1 = assay: as above; conditions: at 30 µM
# R275C/beta2Delta = assay: as above; conditions: at 30 µM
# R275C/beta4 = assay: as above; conditions: at 30 µM
# R275C/Slo1WT/beta2 = assay: as above; conditions: at 30 µM
# [10] = sensitizers of A549 cells to miR-34 induction, primary screen, imaging, A549 dox-inducible miR-34, nuclei and caspase counts (AID 1347080;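 active means compounds whose cell count with miR-34 switched on is under 0.7 times the count with it off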); conditions: A549 miR-34 inducible, Hoechst nuclei count, 48 h
# [11] = MELAS cybrid survival, CellTiter-Glo 48 h, stronger effect = higher value
# [12] = Rieske KO mouse fibroblast survival, CellTiter-Glo 72 h
# [13] = stronger effect = lower value, cell number ratio, induced over uninduced
# [14] = measured here: relative caspase fold change +Dox/-Dox
# [15] = measured here: total cells with miR-34 induction, stronger effect = lower value
# [16] = measured here: total cells without miR-34 induction
# Calcium-activated potassium channel subunit alpha-1 (Homo sapiens) + Leucine-rich repeat-containing protein 26 (Homo sapiens), sequence (Q2I0M4 whole entry, looked up, one chain of several): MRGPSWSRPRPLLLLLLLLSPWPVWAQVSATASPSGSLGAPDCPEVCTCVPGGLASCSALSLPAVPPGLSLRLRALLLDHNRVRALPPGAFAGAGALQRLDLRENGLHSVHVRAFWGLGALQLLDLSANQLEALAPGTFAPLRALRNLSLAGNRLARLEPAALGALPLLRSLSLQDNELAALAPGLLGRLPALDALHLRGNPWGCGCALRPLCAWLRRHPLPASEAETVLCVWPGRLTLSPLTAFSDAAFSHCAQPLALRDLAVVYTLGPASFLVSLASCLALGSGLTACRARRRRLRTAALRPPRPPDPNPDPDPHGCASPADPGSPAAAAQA
smiles,measurement,setting,value
Cc1cc2c(s1)Nc1ccccc1N=C2N1CCN(C)CC1,parasite load remaining,[1],58.8% (inactive) and 82.2% (inactive) and 32.6% (inactive)
same,viability,[1],151% and 67.6% and 138%
same,fluorescence ratio,[2],1.04 (inactive)
same,inhibition,[3],-1.19% (inactive)
same,inhibition,[4],-3.18% (inactive)
same,fluorescence ratio,[5],1 (inactive)
same,mean signal,[6],245 (inactive)
same,z-score,[7]; [11],-0.362 (inactive) and 0.328 (inactive) and 0.46 (inactive)
same,z-score,[7]; [12],0.469 and -0.59 and 1.26
same,z-score,[8],-0.17 (inactive) and -0.015 (inactive)
same,log fold change Tl+ flux,F380Y,0.136 (active)
same,log fold change Tl+ flux,F380Y/beta1,0.0857 (inactive)
same,log fold change Tl+ flux,F380Y/beta2Delta,0.0704 (inactive)
same,log fold change Tl+ flux,F380Y/beta4,0.111 (active)
same,log fold change Tl+ flux,[9],-0.004 (inactive)
same,log fold change Tl+ flux,R275C,-0.00393 (inactive)
same,log fold change Tl+ flux,R275C/beta1,0.000391 (inactive)
same,log fold change Tl+ flux,R275C/beta2Delta,-0.0244 (inactive)
same,log fold change Tl+ flux,R275C/beta4,-0.0479 (inactive)
same,log fold change Tl+ flux,R275C/Slo1WT/beta2,0.0472 (inactive)
CC(=O)NC[C@H]1CN(c2ccc(N3CCOCC3)c(F)c2)C(=O)O1,parasite load remaining,[1],99.9% (inactive) and 45% (inactive)
same,viability,[1],74.1% and 114%
same,fluorescence ratio,[2],1.07 (inactive)
same,inhibition,[3],6.73% (inactive)
same,inhibition,[4],2.21% (inactive)
same,fluorescence ratio,[5],1.04 (inactive)
same,mean signal,[6],269 (inactive)
same,fold change,[10]; [13],1.08 (inactive) and 0.926 (inactive)
same,fold change,[10]; [14],1.57 and 0.639
same,cell count,[10]; [15],10400 and 9730
same,cell count,[10]; [16],9600 and 10500
same,z-score,[7]; [11],-0.794 (inactive) and 0.174 (inactive)
same,z-score,[7]; [12],-2.51 and -1.01
same,z-score,[8],1.22 (inactive) and -0.185 (inactive)
same,log fold change Tl+ flux,F380Y,0.0386 (inactive)
same,log fold change Tl+ flux,F380Y/beta1,0.0152 (inactive)
same,log fold change Tl+ flux,F380Y/beta2Delta,-0.0137 (inactive)
same,log fold change Tl+ flux,F380Y/beta4,-0.01 (inactive)
same,log fold change Tl+ flux,[9],-0.0237 (inactive)
same,log fold change Tl+ flux,R275C,-0.0414 (inactive)
same,log fold change Tl+ flux,R275C/beta1,0.0265 (inactive)
same,log fold change Tl+ flux,R275C/beta2Delta,0.023 (inactive)
same,log fold change Tl+ flux,R275C/beta4,0.00539 (inactive)
same,log fold change Tl+ flux,R275C/Slo1WT/beta2,0.0288 (inactive)
CC(C)(S)C(N)C(=O)O (stereo not drawn),parasite load remaining,[1],70.2% (inactive) and 91.2% (inactive) and 22.9% (inactive)
same,viability,[1],95.3% and 72.3% and 93.1%
same,fluorescence ratio,[2],1.01 (inactive)
same,inhibition,[3],-10.4% (inactive)
same,inhibition,[4],-2.76% (inactive)
same,fluorescence ratio,[5],0.98 (inactive)
same,mean signal,[6],224 (inactive)
same,fold change,[10]; [13],0.987 (inactive) and 0.932 (inactive)
same,fold change,[10]; [14],2.48 and 3.04
same,cell count,[10]; [15],11000 and 11700
same,cell count,[10]; [16],11100 and 12600
same,z-score,[7]; [11],0.615 (inactive)
same,z-score,[7]; [12],0.358
same,z-score,[8],-0.255 (inactive)
same,log fold change Tl+ flux,F380Y,0.0383 (inactive)
same,log fold change Tl+ flux,F380Y/beta1,-0.0205 (inactive)
same,log fold change Tl+ flux,F380Y/beta2Delta,-0.0259 (inactive)
same,log fold change Tl+ flux,F380Y/beta4,0.0204 (inactive)
same,log fold change Tl+ flux,[9],0.0127 (inactive)
same,log fold change Tl+ flux,R275C,-0.00906 (inactive)
same,log fold change Tl+ flux,R275C/beta1,0.00628 (inactive)
same,log fold change Tl+ flux,R275C/beta2Delta,-0.0298 (inactive)
same,log fold change Tl+ flux,R275C/beta4,0.0197 (inactive)
same,log fold change Tl+ flux,R275C/Slo1WT/beta2,-0.0192 (inactive)
